Rows were chosen to be rich in hits. Some 4.6% of all compounds tested hit in one or more screens of this group.
TRHR agonist-1: qHTS for Small Molecule Agonists and Allosteric Enhancers of Human TRH Receptor: Primary Screen for Agonists; TRHR cells, calcium flux fluo-8, FDSS agonist mode; 360,000 compounds, 0.18% hits; activation, % at 2 µM; in the data active means activation above about 30%
Target sequence (P34981 whole entry, looked up): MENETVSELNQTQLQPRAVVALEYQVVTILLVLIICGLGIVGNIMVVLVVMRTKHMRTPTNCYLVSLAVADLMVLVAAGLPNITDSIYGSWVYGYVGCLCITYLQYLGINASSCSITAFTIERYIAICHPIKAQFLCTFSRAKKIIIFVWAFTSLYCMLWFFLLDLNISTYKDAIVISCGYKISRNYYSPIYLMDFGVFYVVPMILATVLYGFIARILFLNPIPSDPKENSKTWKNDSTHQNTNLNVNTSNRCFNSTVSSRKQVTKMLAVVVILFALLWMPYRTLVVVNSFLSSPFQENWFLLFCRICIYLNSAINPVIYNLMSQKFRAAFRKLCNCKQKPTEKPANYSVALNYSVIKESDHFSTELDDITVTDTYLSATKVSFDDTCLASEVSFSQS
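TRHR-expressing cells, plated overnight in medium with 10% serum, were loaded with fluo-8 calcium dye at room temperature. After a 10 s baseline, library compound was pin-added and calcium release was recorded kinetically (ex 480/em 530) as agonist response.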
D1 potentiator: Potentiators of Human D1 Dopamine Receptor: qHTS; D(1A) dopamine receptor (Homo sapiens), P21728; HEK293 TREx D1 cells, calcium flux, dopamine EC20 potentiation; potentiation, % at 10 µM; 360,000 compounds, 0.036% hits; AID 504651, 2011; in the data active means potentiation above about 30%
D1 agonist: Allosteric Agonists of the Human D1 Dopamine Receptor: qHTS; D(1A) dopamine receptor (Homo sapiens), P21728; HEK293 T-REx D1 cells, calcium flux, agonist mode; activation, % at 2 µM; 360,000 compounds, 1% hits; AID 504660, 2011; in the data active means activation above about 30%
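Agonism was scored from calcium flux recorded over 180 s (1 read/s) after pintool compound addition, following a 10-cycle baseline. Cells were inducible force-coupled HEK293 TREx D1, plated overnight at 30 C and loaded with no-wash calcium dye.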
D1 antag: Antagonist of Human D 1 Dopamine Receptor: qHTS; HEK293 TREx D1 cells, calcium flux, dopamine EC80; active compounds read low; 360,000 compounds, 3.2% hits; activity change, negative = inhibition, % at 10 µM; in the data active means activity change below about -30%
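Antagonism measured as reduced calcium response to an EC80 dopamine addition following 180 s compound pre-read; cells were inducible HEK293 Trex D1 plated overnight at 30 C, read kinetically at 1 cycle/sec.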
TRHR enhancer-1: qHTS for Small Molecule Agonists and Allosteric Enhancers of Human TRH Receptor: Primary Screen for Enhancers | AID 493056, 2011 | enhancement, % at 2 µM | Thyrotropin-releasing hormone receptor (Homo sapiens), P34981 | 360,000 compounds, 0.66% hits | TRHR cells, fluo-8 calcium fluorescence, EC20 TRH enhancement; in the data active means enhancement above about 30%
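TRHR-expressing cells loaded with fluo-8 calcium dye were read kinetically (ex 480/em 530) during compound addition, then stimulated with an EC20 of TRH (10 nM final). Enhancement of the Gq-mediated intracellular calcium response was scored.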
TRHR enhancer-2: qHTS for Small Molecule Agonists and Allosteric Enhancers of Human TRH Receptor: Confirmation Screen for Enhancers; TRH receptor cell assay, enhancer confirmation qHTS; activity change, negative = inhibition, % at 46.1 µM; 970 tested, under 10 active; shares compounds with TRHR enhancer-1;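 further: compound effect scored on response to added TRH at EC20 of 10 nM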
TRHR agonist-2: qHTS for Small Molecule Agonists and Allosteric Enhancers of Human TRH Receptor: Confirmation Screen for Agonists. shares compounds with TRHR enhancer-1. Potency, µM (series often up to 46.1 µM), actives largely listed as activators. TRHR-expressing cells, agonist activation read-out. 970 compounds, 8% hits. AID 493078, 2011; further: nearly all actives have a fitted effect of over 75% in size
Numbers stand for hits; – = inactive; ? = inconclusive; · = no result given. Unless noted, the call rests on the fitted dose curve; in most records, active means well fitted curve in the direction sought with a large enough effect; inconclusive means small, poorly fitted or top-dose-only effect, or another doubt; inactive means no such curve, though single readings can be large; an effect the other way counts as inactive or inconclusive.

SMILES | TRHR agonist-1 | D1 potentiator | D1 agonist | D1 antag | TRHR enhancer-1 | TRHR enhancer-2 | TRHR agonist-2
Cc1cccc2c1-c1sc(C(=O)Nc3cccnc3)cc1CO2 | – | – | – | – | – | · | ·
CC1Cc2ccccc2N1C(=O)CSc1nnc2sc3ccccc3n12 (stereo unspecified) | – | – | – | – | 63 | – | –
COc1cc(OC)c(OC)cc1/C=C1\Oc2cc(OS(C)(=O)=O)ccc2C1=O | 38 | – | 53 | – | – | – | ?
COc1ccc(N2C(=O)C3NN=C(C(=O)OCc4ccccc4)C3C2=O)cc1 (stereo unspecified) | – | – | – | – | – | · | ·
[2H]C([2H])(CCOS(N)(=O)=O)c1ccccc1 | – | – | – | – | 43.8 | – | ?
Cn1nccc1C(=O)Nc1sc2c(c1C(N)=O)CCCC2 | 32 | – | – | – | – | – | –
CN(C)S(=O)(=O)c1ccc(C(=O)NCC(=O)N/N=C/c2ccccc2)cc1 | – | – | – | – | 82 | – | –
O=C(C1CCC(=O)N(C2CCCC2)C1)N1CCC(Oc2cccc(F)c2)CC1 (stereo unspecified) | – | – | – | – | – | · | ·
COc1ccc2nc(-c3ccccn3)[nH]c2c1 | – | – | – | – | 46 | – | –
OCCc1ccc(O)c(-n2nc3ccccc3n2)c1 | – | – | – | – | 44 | – | –
CCn1c(CNC(=O)COc2ccc(C(C)C)cc2)nnc1SCC(=O)Nc1cc(F)ccc1C | – | – | – | – | 41 | – | –
O=C(O)c1ccc2c(=O)[nH]c(CN3CCOCC3)nc2c1 | – | – | – | – | – | · | ·
Clc1ccccc1Nc1ncnc2c1nc1n2CCCCC1 | – | – | – | – | – | · | ·
O=C(c1ccc(F)cc1)N1CCN(Cc2ccccc2)CC1 | – | – | – | – | – | · | ·
CCC(=O)Nc1ccc(S(=O)(=O)Nc2ccccn2)cc1 | – | – | – | – | – | · | ·
S=C(Nc1ccccc1)N1CCN(c2ccccn2)CC1 | – | – | – | – | – | · | ·
Cc1ccc(O)c(C(=O)c2cc(C#N)c3nc4ccccc4n3c2)c1 | 41.6 | – | 62.1 | – | – | – | ?
O=C(O)c1ccccc1Sc1ncnc2sc3c(c12)CCC3 | – | – | – | – | 43.3 | – | –
Cc1ccc(O)c(NC(=O)c2ccccc2-c2ccccc2C(=O)O)c1 | – | – | – | – | 43 | – | –
Cc1ccc(C(=O)CCNc2cccc(Br)c2)o1 | – | – | – | – | 66 | – | –
O=C(Nc1ccc(Br)cc1)c1ccc(Cl)c(S(=O)(=O)N2CCCCCC2)c1 | – | – | – | – | – | · | ·
NS(=O)(=O)c1ccc(NC(=O)COC(=O)c2cn(-c3ccccc3)nc2-c2ccc(F)cc2)cc1 | – | – | – | – | 44.8 | – | ?
COc1ccc(C2Nc3ccccc3C(=O)N2c2ccccc2)cc1Cn1cc([N+](=O)[O-])cn1 (stereo unspecified) | – | – | – | – | – | · | ·
CC(Oc1ccc(Cl)cc1Cl)C(=O)NCCN1CCOCC1 (stereo unspecified) | – | – | – | – | – | · | ·
Cc1ccc(NC(=O)C(=O)NCC(c2cccnc2)N2CCc3ccccc3C2)cc1 (stereo unspecified) | – | – | – | – | – | · | ·
SMILES | TRHR agonist-1 | D1 potentiator | D1 agonist | D1 antag | TRHR enhancer-1 | TRHR enhancer-2 | TRHR agonist-2
COc1cccc(CN2CC(C(=O)NC3CCC(O)CC3)CCC2=O)c1 (stereo unspecified) | – | – | – | – | – | · | ·
Cc1ccc(C)c(N2CCN(S(=O)(=O)c3cc(C(=O)Nc4ccccc4C(F)(F)F)ccc3F)CC2)c1 | – | – | – | – | – | · | ·
COc1ccc(C(C)NC(=O)C23CC4CC(CC(C4)C2)C3)cc1OC (stereo unspecified) | – | – | – | – | – | · | ·
CN1C(=O)c2cccc3c(N(C)C)ccc(c23)C1=O | 44 | – | 60 | – | – | – | 16µM
CC1CC(C)CN(C(=O)COC(=O)c2ccc(Cl)nc2)C1 (stereo unspecified) | – | – | – | – | 45.3 | – | –
CC(C)(C)SCCNS(=O)(=O)c1ccc(Cl)cc1 | – | – | – | – | – | · | ·
COc1ccc(OC)c(C(c2c(C)[nH][nH]c2=O)c2c(C)[nH][nH]c2=O)c1 | – | – | – | – | 50 | – | –
Cc1ccccc1N1C(=O)c2cccc3c(N(C)CCO)ccc(c23)C1=O | 41.0 | – | 85.6 | – | – | – | 18.4µM
COc1ccccc1NC(=O)Nc1ccc(S(=O)(=O)Nc2onc(C)c2C)cc1 | – | – | – | – | – | · | ·
CN(C[C@H](Cc1ccccc1)N(CCN(CCc1ccccc1)N=O)N=O)N=O | – | – | – | – | 43 | – | –
O=C(NCc1cccs1)c1cccnc1C(=O)O | 51.3 | – | – | – | – | – | –
Cc1c(NC(=O)C(F)(F)F)ccc2nc3c(=O)n(C)c(=O)n(C)c3nc12 | – | – | – | – | – | · | ·
CCCN1CCC(CCOc2ccccc2)(C(=O)OCC)CC1 | – | – | – | – | 56 | – | –
Cc1ccc(NC(=O)CSc2nc3nc(C)c(Br)cc3[nH]2)cc1F | – | – | – | -30.8 | 80.5 | – | –
Cc1ccccc1Cc1c(C)nc2nc(SCC(=O)NCCc3ccc(Cl)cc3)nn2c1C | – | – | – | – | – | · | ·
CC(=O)c1cccc(Nc2c3c(nc4ccccc24)CCC3)c1 | – | – | – | – | – | · | ·
O=C(NCC(c1ccco1)N1CCc2ccccc21)c1ccccc1 (stereo unspecified) | – | – | – | – | 51.3 | – | –
CN(C)CCSc1nc(-c2ccccc2)nc2c1COC(C)(C)C2 | – | – | – | · | 46 | – | –
CS(=O)(=O)c1ccc(Cl)c(NC(=O)CN2CCCC2c2ccc3c(c2)OCCCO3)c1 (stereo unspecified) | – | – | – | – | 45.7 | – | –
COc1ccc(NC(=O)Nc2cnccn2)c(OC)c1 | – | – | – | – | – | · | ·
Nc1c(C(=O)C2CC2)sc2nc(-c3ccccc3)cc(C(F)(F)F)c12 | 43 | – | 66 | – | – | – | 8.2µM
O=C(O)c1cccc(CSc2nc(-c3ccc(Cl)cc3)cc(C(F)(F)F)n2)c1 | – | – | – | -37 | 42 | – | ?
O=C(O)c1ccc(S(=O)(=O)N2CCSCC2)cc1 | – | – | – | – | 51.3 | – | –
COc1c(C)cc(C(=O)C2CCCN(C(=O)CCc3scnc3C)C2)cc1C (stereo unspecified) | – | – | – | – | 52.7 | – | –

Compound activity: PubChem, National Center for Advancing Translational Sciences (NCATS)
